This is a sample that favours compounds with a hit; in the whole collection about 6.7% have one here.
Anthrax LF prot = Bacillus anthracis LF protease inhibitors, primary screen, biochemical, multiplex microsphere, MLPCN library. Lethal factor (Bacillus anthracis), P15917. multiplex microsphere protease cleavage assay. inhibition, % at 10 µM. 360,000 compounds, 0.12% hits; further: plate controls were buffer without enzyme for full effect and enzyme alone for no effect
Bead autofluor = compound fluorescence in toxin protease inhibitor counterscreen; fluorescence intensity (concentration not given with the values); 360,000 compounds, 3.1% hits; compound autofluorescence counterscreen, microsphere flow cytometry; hits give high values; in the data active means fluorescence intensity above about 16000; inconclusive means no clear call, values can overlap the other calls
BoNT-A LC inh2 = BoNT/A light chain protease inhibitors, primary screen, biochemical, flow cytometry, MLPCN library | multiplex microsphere protease substrate cleavage | inhibition, % at 10 µM | 360,000 compounds, 0.17% hits | AID 588499, 2011; further: plate controls were buffer without enzyme for full effect and enzyme alone for no effect
BoNT F protease = BoNT/F light chain protease inhibitors, primary screen, biochemical, flow cytometry, MLPCN library; Botulinum neurotoxin type F light chain protease (Clostridium botulinum); Multiplex microsphere protease cleavage assay; inhibition, % at 10 µM; 360,000 compounds, 0.22% hits; AID 588497, 2011; in the data active means inhibition above about 35%, passing the limit was not always enough; inconclusive means no clear call, values can overlap the other calls; further: plate controls were buffer without enzyme for full effect and enzyme alone for no effect
FBA Mtb inh = Mtb FBA enzyme inhibitors, primary screen, biochemical, fluorescence, strain H37Rv; Fructose-bisphosphate aldolase (Mycobacterium tuberculosis (strain ATCC 25618 / H37Rv)), …; purified M. tuberculosis FBA, fluorescence read-out; inhibition, % at 1 µM; 360,000 compounds, 2.3% hits; in the data active means inhibition above about 27%;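 further: 0% = vehicle and 100% = reference inhibitor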
Target sequence (P9WQA3 whole entry, looked up): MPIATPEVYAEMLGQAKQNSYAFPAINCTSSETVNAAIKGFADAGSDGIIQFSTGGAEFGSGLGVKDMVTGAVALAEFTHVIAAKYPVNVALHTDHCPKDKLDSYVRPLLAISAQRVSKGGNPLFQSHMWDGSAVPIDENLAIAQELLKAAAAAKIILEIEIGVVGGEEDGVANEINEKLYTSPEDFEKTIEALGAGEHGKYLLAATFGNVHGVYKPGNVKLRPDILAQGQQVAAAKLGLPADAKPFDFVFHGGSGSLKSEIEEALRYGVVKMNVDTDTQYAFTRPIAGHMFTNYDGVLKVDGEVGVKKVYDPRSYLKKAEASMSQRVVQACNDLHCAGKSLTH
GDH-TPI inh = GDH-TPI coupling enzyme inhibitors, primary screen, artefact control for M. tuberculosis FBA inhibitor project, biochemical, absorbance, full deck | GDH-TPI coupled enzyme counterscreen, NADH absorbance | 360,000 compounds, 1.2% hits | inhibition, % at 4.8 µM; in the data active means inhibition above about 30%;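 further: 0% = DMSO wells and 100% = wells lacking the enzyme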
Numbers without * were called inactive; u = inconclusive; x = not tested or not shown; + = active, no number. Unless noted, no stated cut-off is given here; in the data, active means inhibition above about 30%; inconclusive means no clear call, values can overlap the other calls; inactive means below that.

SMILES | Anthrax LF prot | Bead autofluor | BoNT-A LC inh2 | BoNT F protease | FBA Mtb inh | GDH-TPI inh
COc1ccc(-c2nnc(Nc3nc4c(OC)cccc4s3)o2)cc1 | 4 | 3256 | 1 | 0 | 10 | 63*
COc1ccc(-c2cc(=Nc3ccccc3)c3cc(C)ccc3o2)cc1 | 0 | 2295 | 0 | -6 | + | -1
COc1ccc2c(c1)CCC1(C)CC(=O)C(Br)=C21 (stereo not drawn) | -10 | 2801 | 0 | -4 | + | 42*
O=C(CS(=O)c1cccc(C(F)(F)F)c1)Nc1ccc(Cl)cc1Cl (stereo not drawn) | -2 | 5567 | 0 | 3 | 2 | 3
COc1ccc(S(=O)(=O)N2CCCC(C(=O)NCCc3ccccc3)C2)cc1 (stereo not drawn) | -1 | 5494 | -1 | 1 | 0 | -4
CC1(C)OC(=O)C(=CNc2ccccc2F)C(=O)O1 | -5 | 10052 | 0 | -2 | 0 | 12
COc1cc(/C=N/NC(=O)c2ccccc2NS(=O)(=O)c2cccs2)ccc1O | 1 | 5770 | -1 | -5 | 8 | 36*
C=CCNC(=O)c1cc(-c2ccc(Br)cc2)on1 | 1 | 22477* | 0 | 0 | 1 | -3
Cc1ccccc1N1C(=O)[C@@H]2Cc3ccccc3CN2C1=O | -6 | 19296* | u | 6 | 2 | -7
CC(NC(=O)c1ccc2c(c1)OCO2)C1CCCO1 (stereo not drawn) | 0 | 22158* | 0 | 1 | -1 | -12
CSc1nsc(SCC(=O)Nc2c(C)n(C)n(-c3ccccc3)c2=O)n1 | 1 | 20801* | 2 | 1 | 1 | -2
N#Cc1nc(Cc2cccc3ccccc23)oc1NCCCn1ccnc1 | -4 | 3030 | 0 | -3 | 4 | -13
O=C(Nc1nc2c(F)cccc2s1)C1CC1 | 2 | 5203 | 0 | -5 | -5 | -6
Cc1ccc2nc(NC(=O)CCNS(=O)(=O)c3ccc(Br)s3)sc2c1 | -6 | 23058* | 1 | 1 | -3 | 8
O=[N+]([O-])/C=C/c1cc2ccccc2[nH]1 | -1 | 4224 | 3 | -13 | -7 | 1
CC1(C)C(c2cccs2)=[N+]([O-])C2(CCCCC/C2=N\O)N1O (stereo not drawn) | -1 | 24784* | -2 | -4 | -1 | 18
CCC(CC)C(=O)Nc1ccc(Sc2ccc([N+](=O)[O-])cc2)cc1 | -3 | 19877* | 3 | -1 | -3 | 6
CN(Cc1ccco1)S(=O)(=O)c1nnc(NC(=O)c2ccc(F)cc2)s1 | 0 | 5335 | -1 | 4 | 9 | 38*
CN(C)c1ccc(CNC(=O)C2(C)Cc3c(-c4ccccc4)ccnc3O2)cc1 (stereo not drawn) | -2 | 3540 | 0 | 1 | -3 | -7
CCOc1ccc(C=NNc2ccc(S(=O)(=O)Nc3ccccc3C(=O)O)cc2[N+](=O)[O-])cc1 | -1 | 3861 | 0 | 9 | 2 | 14
O=C(N/N=C/C(Br)=C/c1ccccc1)C(O)c1ccccc1 (stereo not drawn) | -6 | 3143 | 1 | u | 0 | 43*
CC(C)Cc1[nH]c(=O)c(C#N)c2c1COC(C)(C)C2 | 4 | 3752 | 0 | -6 | 17 | 31*
Nc1c(C(=O)NC2CCCC2)sc2nc(-c3cccs3)ccc12 | 14 | 3069 | 18 | 25 | 27 | 24
O=C(CCCCCn1c(SCC(=O)c2ccccc2)nc2ccccc2c1=O)NCc1ccco1 | -3 | 16253* | 0 | -1 | -4 | 25
COc1ccc(CNC(=O)C[C@H]2C(=O)N(Cc3ccc(OC)cc3)C[C@@H]2Cc2ccccc2)cc1 | -6 | 3035 | 0 | -1 | 0 | 7
SMILES | Anthrax LF prot | Bead autofluor | BoNT-A LC inh2 | BoNT F protease | FBA Mtb inh | GDH-TPI inh
CC1CCCCN1CCNC(=O)C1CCN(S(=O)(=O)c2cccc3cccnc23)CC1 (stereo not drawn) | -3 | 17441* | -4 | -11 | -1 | 4
COc1ccc(N2CCN(C(=O)c3ccc(-n4nc(C)cc4C)cc3)CC2)cc1 | -3 | 25032* | -4 | -8 | -6 | 8
COc1ccc(C(=O)NC(C)c2nnc(SCC(=O)NC3CCCCC3)n2C)cc1 (stereo not drawn) | -16 | 3099 | -2 | -19 | -1 | -1
COc1ccc(NC(=O)CN(C)S(=O)(=O)c2ccc3c(c2)CCCN3C(C)=O)cc1 | -4 | 5733 | -3 | -5 | 3 | 18
CC1(C)NC(=O)N(CC(O)Cn2c3ccccc3c3ccccc32)C1=O (stereo not drawn) | -8 | 3391 | 0 | 3 | 1 | 8
CCc1nc2c(OCc3ccc(C(=O)N(C)C)cc3)cccn2c1N(C)C(=O)Nc1ccccc1OC | -1 | 2900 | 0 | 7 | -1 | 8
O=C(c1cc(Cl)ccc1Cl)N1CCN(Cc2ccccc2)CC1 | -5 | 3461 | 0 | 16 | 0 | -9
O=C(O)c1cc2ccc(O)cc2oc1=O | -9 | 3609 | 0 | 1 | x | 17
COc1cc(C2=NOC(C(=O)Nc3ccc(C)cc3)C2)cc(OC)c1OC (stereo not drawn) | -2 | 19324* | 2 | 1 | -1 | -9
COc1cccc(CNC(=O)c2c[nH]n3c(=O)c(Cl)c(C)nc23)c1 | -6 | 10113 | -6 | -45 | 7 | 9
CCCCNC(=O)CCC(=O)Nc1ccc2nc(N3CCN(C)CC3)cc(C)c2c1 | 5 | 3316 | 0 | 1 | 23 | 3
CCOP(=O)(c1ccccc1)c1nc(-c2ccccc2C)oc1NCc1ccccc1 (stereo not drawn) | -3 | 4545 | -8 | u | -3 | 5
Cc1noc(C)c1S(=O)(=O)N(CC(=O)N1CCCC1)c1ccc(C(C)C)cc1 | 0 | 5545 | 0 | 0 | 5 | 7
COC(=O)/C(=C(/F)Sc1cc(C)c(O)c(C)c1)C(F)(F)F | 0 | 22354* | 0 | 0 | -3 | -1
NS(=O)(=O)c1ccc(-c2ccc(C=NC3CCS(=O)(=O)C3)o2)cc1 (stereo not drawn) | 1 | 10884 | 0 | -7 | 4 | 30
CCN(CC)CCSc1nc(O)c(-c2ccccc2)c(=O)[nH]1 | -2 | 17285* | -2 | -3 | 3 | 6
FC(F)(F)c1nnc2sc(-c3cccs3)nn12 | 6 | 6161 | 0 | -7 | 5 | 11
CC(C)OCCCNC(=O)c1cccs1 | 0 | 22575* | -1 | 1 | -3 | 1
Cc1cc(=O)oc2cc(OCC(O)CN3CCc4ccccc4C3)ccc12 (stereo not drawn) | 2 | 2820 | 1 | -7 | 50* | 14
CCN(CC)C(=O)c1c(-c2ccccc2)oc2ccc(OC)cc12 | -2 | 2689 | 0 | 0 | 0 | -4
CCN(CC)S(=O)(=O)c1ccc(Cl)c(C(=O)NC)c1 | 0 | 2453 | 0 | 9 | 1 | 13
CCCCNC(=O)NS(=O)(=O)c1ccc(C(=O)OC)o1 | -1 | 2603 | 0 | -12 | 11 | -2
Cc1ccccc1Cc1c(C)nc2c(C(=O)NCc3ccc4c(c3)OCO4)cnn2c1C | -4 | 16548* | -1 | -2 | 6 | 5
